Source: PubChem (National Center for Advancing Translational Sciences (NCATS))
The list is not random: actives were taken first. Their share in the collection is about 0.49%.
EPAC2 antagonist – EPAC2 (human) antagonism. Q8WZA2. EPAC2 GEF exchange of Rap1B-BODIPY-GDP, fluorescence. Potency, µM (series often up to 114 µM), for the others: at the highest dose activity, negative = inhibition, hits mostly inhibitors. 360,000 tested, 0.18% active; note: % is set by controls: 0 for no effect and ±100 for the full control effect; nearly all actives have a fitted effect of over 45% in size
EPAC1 antag – antagonists of human EPAC1. O95398. 360,000 tested, 0.14% active. EPAC1 GEF assay, Rap1b-BODIPY-GDP exchange fluorescence. Potency, µM (series often up to 115 µM), without a hit: at the top dose activity change, negative = inhibition, actives largely listed as inhibitors. AID 720709;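 note: plate controls were vehicle for no effect and positive control for full effect; nearly all actives have a fitted effect of over 50% in size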
USP1 inh – USP1/UAF1 (human) deubiquitinase inhibition; O94782; recombinant USP1/UAF1, Ub-Rhodamine cleavage fluorescence; Potency, µM (series often up to 57.1 µM), for the others: top-dose activity change, negative = inhibition, actives largely listed as inhibitors; 390,000 tested, 0.23% active; note: % is set by controls: 0 for no effect and ±100 for the full control effect; nearly all actives have a fitted effect of over 60% in size
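In this screen, compounds sit with the deubiquitinase complex (1nM) for 15 min at room temperature before Ub-Rho is added at 150nM final. Fluorescence rise is then followed for 6 reads every 60 seconds.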
EPAC1 agonist – activates human EPAC1 exchange factor; O95398; EPAC1 agonist qHTS, biochemical assay; response scale: 100% = response to 6.5 mM cAMP; Potency, µM (doses to about 154 µM), for inactives: at the highest dose activation, actives largely listed as activators; 360,000 tested, 0.073% active; note: nearly all actives have a fitted effect of over 60% in size
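Compounds were pinned as a concentration titration into mixtures of EPAC1 (100 nM), BODIPY-GDP-loaded Rap1B (250 nM) and GDP (50 uM). After 5 min at room temperature, fluorescence was followed for 30 min; activity was scaled to 6.5 mM cAMP.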
EPAC2 ag – agonists of human EPAC2 (RAPGEF4); EPAC2 activation, biochemical qHTS; response scale: 100% = 6.5 mM cAMP response; Potency, µM (series often up to 154 µM), without a hit: top-dose activation, actives largely listed as activators; 360,000 tested, 0.079% active; note: nearly all actives have a fitted effect of over 50% in size
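Compounds were added across a concentration range to EPAC2 (100 nM), RAP1B-BODIPY-GDP (250 nM) and GDP (50 uM). After 5 min at room temperature, fluorescence was recorded at 5-min intervals for 30 min.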
* = called active by the depositor; i = inactive; ? = inconclusive; / = not tested or not shown; [ ] = another dose, or the depositor's remark. Calls come from the whole dose curve; as a rule, active = well fitted curve in the direction sought with a large enough effect; inconclusive = small, poorly fitted or top-dose-only effect, or another doubt; inactive = no such curve, though single readings can be large; an effect the other way counts as inactive or inconclusive. Potency is the fitted concentration of half-maximal effect.

SMILES	EPAC2 antagonist	EPAC1 antag	USP1 inh	EPAC1 agonist	EPAC2 ag
CCOC(=O)c1ccc(N2C(=O)C3C(/C=C/c4ccccc4)OC4(C(=O)c5ccccc5C4=O)C3C2=O)cc1 (stereo not given)	-2%	100µM*	-4%	3%	14%
CN(Cc1ccc(F)cc1)C(=O)c1cccc(OCc2ccccc2)c1	50µM*	-6%	-8%	7%	17%
N#C/C(=C(/O)C(Cl)(Cl)Cl)c1nc2ccccc2[nH]1	13µM*	-7%	-8%	-2%	-1%
Cc1c(CCC(=O)NCCc2ccccc2F)c(=O)oc2cc(O)ccc12	/	/	-19%	/	/
COc1cc2c(cc1OC)CN(C(=O)c1cc(Cl)nc(Cl)c1)CC2	2%	4%	-14%	-11%	9%
N#Cc1c(/N=C/c2ccco2)sc2c1CCC2	2%	7%	-17%	3%	10µM*
O=C(CSc1nc2ccccc2o1)N/N=C/c1ccc(O)c(O)c1	-11%	50µM*	1%	3%	10%
Cc1cc(C)c(S(=O)(=O)NCC(c2ccco2)N2CCN(c3ccccc3)CC2)c(C)c1 (stereo not given)	/	/	-7%	/	/
Oc1ccc(/C(Cc2ccccn2)=N\Nc2ccccc2)c(O)c1	45µM*	?	-9%	19%	8%
Cc1ccc2[nH]c(C)c(/C=C/c3cc[n+](C)cc3)c2c1	43%	56%	?	?	?
Cc1cccc(Cn2c(SCc3ccc(C(=O)NCCc4ccccc4)cc3)nc3cccnc32)c1	/	/	-20%	/	/
Cc1ccc(N(Cc2cccs2)C(=O)c2ccc(OC(C)C)cc2)cc1	/	/	-8%	/	/
COc1ccc2oc(C(=O)Nc3ccc(N4CCOCC4)cc3)c(C)c2c1	10%	?	-11%	63µM*	-2%
CCOc1cc(C(=O)Nc2ccc3nc(Nc4cccc(Cl)c4)cc(C)c3c2)cc(OCC)c1OCC	/	/	-28%	/	/
O=C(Cc1nc2ccccc2[nH]c1=O)c1ccccc1	32%	3%	32µM*	1%	?
O=C(N/N=C/c1ccc(F)cc1)c1cc(-c2ccco2)nc2ccccc12	10%	79µM*	-40%	0%	-11%
Cc1cc(/C=C2\SC(=S)NC2=O)cc(C)c1O	16µM*	?	-10%	7%	1%
CCc1ccc(S(=O)(=O)/N=C2\C=C(Nc3cccc(C(=O)O)c3)C(=O)c3ccccc32)cc1	?	?	5.6µM*	-8%	4%
Cc1cccc(N(C)c2nc3ccc(C)cc3n3cnnc23)c1	/	/	-25%	/	/
Nc1ccc2c(c1)C(=O)c1ccccc1-2	-18%	-26%	-7%	16%	10%
O=C(CSc1nc(O)cc(=O)n1-c1ccccc1)Nc1ccc2c3c(cccc13)CC2	1%	79µM*	-4%	-2%	4%
COC(=O)c1cc(C)nc2c1C(=O)C(=O)C=C2N1CCOCC1	?	3.5µM*	1.3µM*	-9%	?
Cc1cc2ccccn2c1C(=O)c1ccc(Cl)cc1	?	-16%	-15%	25%	25%
Cc1cc(C)c(NC(=O)CCC(=O)N2Cc3ccccc3Oc3ncccc32)c(C)c1	/	/	-17%	/	/
COc1ccc(-c2cn3nc(SCC(=O)Nc4ccc(C)c(Cl)c4)ccc3n2)cc1	/	/	-14%	/	/
SMILES	EPAC2 antagonist	EPAC1 antag	USP1 inh	EPAC1 agonist	EPAC2 ag
N#C/C(=C\c1ccc[nH]1)C(=O)Nc1ccccc1Cl	14%	-19%	-21%	-15%	7%
COc1cc(/C=C2/SC(=S)N(CC(=O)O)C2=O)ccc1OC(=O)c1cccs1	?	79µM*	-14%	-8%	12%
CCOC(=O)/C(=C\C=C1/Sc2cc(OCC)c(OCC)cc2N1CC)C(C)=O	23%	9%	25µM*	?	2%
CCC1CN(C(=O)N2CCC(C(=O)N3CCN(c4ccccc4F)CC3)CC2)c2ccccc2O1 (stereo not given)	/	/	-26%	/	/
CC1CCCN(c2nc3ccccc3nc2C(C#N)S(=O)(=O)c2ccccc2)C1 (stereo not given)	128%	37%	205%	56µM*	-511%
O=C(CSc1nc2ccc(Cl)cc2o1)NCc1ccc2c(c1)OCO2	-12%	2%	-3%	-18%	-2%
N=C1/C(=C/c2cccs2)C(=O)N=C2SN=C(SCc3ccccc3)N12	0%[57.1 µM]	79µM*	-9%	5%	-2%
CN1c2ccccc2C(C)(C)C12C=Nc1c(cc(N3CCOCC3)c3ccccc13)O2 (stereo not given)	-25%	89µM*	?	10%	4%
O=c1[nH]c2ccccc2nc1Cc1ccccc1	0%	-23%	-26%	12%	1%
COc1cc(OC)c(-c2c3cc(O)c(=O)cc-3oc3cc(O)c(O)cc23)cc1OC	92%	182%	25µM*	100µM*	112µM*
Cc1nnc(Sc2cc(NCCCO)c([N+](=O)[O-])c3nonc23)s1	18%	40µM*	14µM*	3%	14%
Oc1ccc(/C(Cc2ccc3ccccc3n2)=N\Nc2ccccc2)c(O)c1	-15%	-27%	?	17%	23%
COc1cc(CNc2ccc(O)cc2)cc(Br)c1OCc1ccccc1	?	40µM*	-27%	17%	14%
O/C(=C\c1ccc2ccccc2n1)c1ccc(O)cc1O	52%	6%	28µM*	2%	10%
O=C(/C=C/c1ccc(-c2ccccc2[N+](=O)[O-])o1)c1ccco1	0%	50µM*	-15%	4%	12%
Nn1cnnc1N/N=C/c1ccc(Cl)c([N+](=O)[O-])c1	5%	16µM*	?	-11%	3%
O=c1[nH]cc(N=Cc2cc(Cl)cc(Cl)c2O)c(=O)[nH]1	-17%	-6%	?	100µM*	-8%
CSC1=NSC2=NC(=O)/C(=C/c3coc4ccc(O)cc4c3=O)C(=N)N12	419%	165%	22µM*	79µM*	100µM*
CCN(c1ccc(OC)cc1)S(=O)(=O)c1ccc2[nH]c3c(c2c1)CCCCC3	/	/	-12%	/	/
COC(=O)C1=C(C)NC(C)=C([N+](=O)[O-])C1c1ccccc1C(F)(F)F (stereo not given)	50µM*	-13%	9%	-8%	3%
O=C(Nc1ccc(F)cc1F)c1ccc2c(c1)CCN2S(=O)(=O)c1ccc(Cl)cc1	/	/	-23%	/	/
COc1ccc2nc(NNC(=O)c3cc(=O)c4ccccc4o3)sc2c1	-7%	-4%	28µM*	-8%	-2%
Cn1c(SCC(=O)Nc2cccc(Br)c2)nnc1-c1cc2ccccc2o1	17%[57.1 µM]	11%	-23%	-7%	3%
COc1cc(CN2C(=O)C(C)ON=C2c2ccccc2F)cc(OC)c1 (stereo not given)	32µM*	-3%	/	-5%	3%
COc1ccc(CC(=O)NCc2ccc3c(c2)CCN3C(=O)c2ccc(Cl)cc2)cc1OC	/	/	-20%	/	/
COc1ccccc1NC(=O)c1sc2nc(C)c(C(=O)Nc3ccc(C)cc3C)c(-c3ccc(C)o3)c2c1N	/	/	32µM*	/	/
